In PubChem BioAssay (NCATS):
“And” between values parts separate entries of the source, which are not always exact repeats. Identical values can stand only once. Records with an inconclusive call do not appear. The source made the active and inactive calls. Unless noted, calls follow the shape of the dose curve; as a rule, active = well fitted curve in the direction sought with a large enough effect; inconclusive = small, poorly fitted or top-dose-only effect, or another doubt; inactive = no such curve, though single readings can be large; an effect the other way counts as inactive or inconclusive.

Columns and labels:
[1] = biological target: Cellular tumor antigen p53 (Homo sapiens) (UniProt P04637); test: Primary qHTS for small molecule compounds that upregulate eGFP-tagged delta133p53alpha (in N-terminal) cells. (AID 2060322); conditions: NCI-H358 eGFP-delta133p53alpha fluorescence, 24 h; activation: hits give high values; also: nearly all actives have a fitted effect of over 75% in size; also: potency is read from the fitted curve at half-maximal effect;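 as to activation: 0% = DMSO vehicle and 100% = reference activator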
Procedure, shortened: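 NCI-H358 cells pre-induced 24 h with 10 ng/ml doxycycline to express N-terminal eGFP-delta133p53alpha, then dosed 24 h at 37C without doxycycline; fixed, Hoechst-stained, GFP intensity by laser scanning cytometry, normalized to DMSO (0%) and 57.5 uM 5-azacytidine (100%).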

[2] = biological target: Cellular tumor antigen p53 (Homo sapiens) (UniProt P04637); test: Primary qHTS for small molecule compounds that upregulate eGFP-tagged delta133p53alpha (in C-terminal) cells. (AID 2060324); conditions: NCI-H358 delta133p53alpha-eGFP (C-terminal tag), GFP fluorescence imaging, 24 h; series mostly up to 57.5 µM; also: potency is read from the fitted curve at half-maximal effect
Procedure, shortened: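 C-terminal eGFP-tagged delta133p53alpha NCI-H358 line; dox-induced (100 ng/ml, 24 h) then plated without dox; compounds pinned in titration, 24 h 37 °C/5% CO2; PFA fix, Hoechst nuclei; GFP by LSC.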

[3] = biological target: Aldehyde dehydrogenase, mitochondrial (Homo sapiens) (UniProt P05091); test: qHTS for Inhibitors of the Aldehyde Dehydrogenase Family (ALDH2) Validation screens (AID 2061302; active = well fitted inhibition curve with a large enough effect; title and protocol of this record describe different tests;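 also: plate controls were DMSO vehicle for no effect and maximal DPI positive control response for full effect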); conditions: ALDH inhibition qHTS; series mostly up to 42.6 µM
[4] = biological target: Retinaldehyde dehydrogenase 3 (Homo sapiens) (UniProt P47895); test: qHTS for Inhibitors of the Aldehyde Dehydrogenase Family (ALDH1A3) Validation screen (AID 2061312); conditions: ALDH1A3 enzyme inhibition qHTS validation, fluorescence; series mostly up to 42.4 µM; also: % is scaled to controls: 0 for no effect and ±100 for the full control effect; nearly all actives have a fitted effect of over 45% in size
[5] = BET inhibitor-based combinations targeting novel dependencies in MECOM-rearranged (r) AML: SET-2 cell line (AID 2202231); conditions: SET-2 AML cells viability, CellTiter-Glo luminescence, 48 h; viability: hits give low values, concentration not given here;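 also: plate controls were DMSO treated cells for no effect and wells without cells for full effect; nearly all actives have a fitted effect of over 35% in size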
Procedure, shortened: (§1)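 Each compound was tested at eleven concentrations on cells seeded at 500/well. After two days' incubation, ATP-based luminescence reported viability; responses relative to DMSO and blank wells yielded AUC and cell-line-centred Z-AUC.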

[6] = BET inhibitor-based combinations targeting novel dependencies in MECOM-rearranged (r) AML: MV-4-11 cell line (AID 2202233); conditions: MV-4-11 AML viability, CellTiter-Glo luminescence, 48 h; series mostly up to 46 µM; also: nearly all actives have a fitted effect of over 45% in size; also: potency is read from the fitted curve at half-maximal effect
Procedure, shortened: (§2)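 First, 500 cells per well were seeded; next, drugs were pinned as 11-point doses; then plates sat 48 hr in the incubator; finally CellTiter-Glo was added and luminescence read, with AUC and Z-AUC computed.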

[7] = BET inhibitor-based combinations targeting novel dependencies in MECOM-rearranged (r) AML: HNT-34 cell line (AID 2202234); conditions: HNT-34 AML viability, CellTiter-Glo luminescence, 48 h; series mostly up to 46 µM; also: nearly all actives have a fitted effect of over 35% in size; also: potency is read from the fitted curve at half-maximal effect
Procedure, shortened: as §2

[8] = BET inhibitor-based combinations targeting novel dependencies in MECOM-rearranged (r) AML: AML-191 cell line (AID 2202236; also: nearly all actives have a fitted effect of over 35% in size; also: potency is read from the fitted curve at half-maximal effect); conditions: AML-191 viability, CellTiter-Glo luminescence, 48 h; series mostly up to 46 µM
Procedure, shortened: as §1

[9] = BET inhibitor-based combinations targeting novel dependencies in MECOM-rearranged (r) AML: AML-194 cell line (AID 2202237; also: nearly all actives have a fitted effect of over 40% in size; also: potency is read from the fitted curve at half-maximal effect); conditions: AML-194 (MECOM-r AML) viability, CellTiter-Glo, 48 h; series mostly up to 46 µM
Procedure, shortened: as §1

[10] = BET inhibitor-based combinations targeting novel dependencies in MECOM-rearranged (r) AML: OCI-AML3 cell line (AID 2202232); conditions: CellTiter-Glo luminescence, 48 h; Potency: OCI-AML3 viability; series mostly up to 46 µM; also: nearly all actives have a fitted effect of over 35% in size; also: potency is read from the fitted curve at half-maximal effect
Procedure, shortened: as §1

[11] = BET inhibitor-based combinations targeting novel dependencies in MECOM-rearranged (r) AML: UCSD-AML1 cell line (AID 2202235); conditions: UCSD-AML1 AML cells viability, CellTiter-Glo, 48 h; series mostly up to 46 µM; also: nearly all actives have a fitted effect of over 40% in size; also: potency is read from the fitted curve at half-maximal effect
Procedure, shortened: as §2

Cellular tumor antigen p53 (Homo sapiens), sequence (P04637 whole entry, looked up): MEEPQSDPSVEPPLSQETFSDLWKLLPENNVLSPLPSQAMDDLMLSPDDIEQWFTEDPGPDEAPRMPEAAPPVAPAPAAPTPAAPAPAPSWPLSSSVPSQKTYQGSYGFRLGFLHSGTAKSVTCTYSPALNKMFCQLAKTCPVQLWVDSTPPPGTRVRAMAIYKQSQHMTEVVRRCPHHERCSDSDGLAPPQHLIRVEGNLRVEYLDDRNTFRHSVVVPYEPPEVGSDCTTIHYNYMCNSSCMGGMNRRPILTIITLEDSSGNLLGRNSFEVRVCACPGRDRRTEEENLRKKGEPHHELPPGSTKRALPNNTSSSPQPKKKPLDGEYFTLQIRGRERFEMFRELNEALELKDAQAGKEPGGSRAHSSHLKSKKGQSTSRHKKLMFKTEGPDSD

COc1ccc2[nH]c3c(c2c1)CCNC3
inactive: activation [1] -23.5% | Potency [2] | Potency [3] | Potency [4]

CN(C(=O)Cc1ccc(Cl)c(Cl)c1)C(CN1CCCC1)c1cccc(OCC(=O)O)c1 (stereo unspecified)
inactive: activation [1] -43.2% | Potency [2] | Potency [3] | Potency [4]

CC12NC(Cc3ccccc31)c1ccccc12 (stereo unspecified)
inactive: activation [1] 6.02% | Potency [2] | Potency [3] | Potency [4]

CCCN(CCC)C1Cc2cc(OC)c(OC)cc2C1
inactive: activation [1] -2.4% | Potency [2] | Potency [3] | Potency [4]

c1ccc2cc(CC3=NCCN3)ccc2c1
inactive: activation [1] -13.6% | Potency [2] | Potency [3] | Potency [4]

COC(=O)N1CCN(C(=O)Cc2ccc(Cl)c(Cl)c2)C(CN2CCCC2)C1 (stereo unspecified)
inactive: activation [1] 5.56% | Potency [2] | Potency [3] | Potency [4]

CCCN(CCC)[C@@H]1CCc2cccc(O)c2C1
inactive: activation [1] 20% | Potency [2] | Potency [3] | Potency [4]

Oc1ccc2c3c1O[C@H]1c4[nH]c5c(c4C[C@@]4(O)[C@@H](C2)N(CC2CC2)CC[C@]314)C[C@@]1(O)[C@H]2Cc3ccc(O)c4c3[C@@]1(CCN2CC1CC1)[C@H]5O4
inactive: activation [1] 26.8% and -10.8% | Potency [2] | Potency [3] | Potency [4]

NCc1cc(=O)[nH]o1
inactive: activation [1] 11.2% | Potency [2] | Potency [3] | Potency [4]

O=C(CCCN1CCC2(CC1)C(=O)NCN2c1ccccc1)c1ccc(F)cc1
inactive: activation [1] -10.7% and -39.7% | Potency [2] | Potency [3] | Potency [4]

Cc1nccc2c1[nH]c1ccccc12
inactive: activation [1] -18.9% | Potency [2] | Potency [3] | Potency [4]

C[C@]12CCC3C(CC[C@H]4C[C@H](O)CC[C@]34C)C1CC[C@@H]2C(=O)CO (stereo partly specified)
inactive: activation [1] -8.4% | Potency [2] | Potency [3] | Potency [4]

Cn1c(CCCC(=O)O)nc2cc(N(CCCl)CCCl)ccc21
active: Potency [6] 10500 nM | Potency [7] 14800 nM | Potency [8] 16600 nM | Potency [9] 20900 nM
inactive: activation [1] 27.7% and 5.11% and -16.6% | Potency [2] | Potency [3] | viability [5] 78.5%

O=C(O)CC[N+](=O)[O-]
inactive: activation [1] -18.9% | Potency [2] | Potency [3] | Potency [4]

CC(C)NP(=O)(NC(C)C)OP(=O)(NC(C)C)NC(C)C
inactive: activation [1] -39% | Potency [2] | Potency [3] | Potency [4]

O=C(O)c1nn(Cc2ccc(Cl)cc2Cl)c2ccccc12
inactive: activation [1] 21.3% and 19.8% and -21.2% | Potency [2] | Potency [3] | Potency [4] | Potency [10] | Potency [6] | Potency [7] | Potency [11] | Potency [8] | Potency [9]

CC[C@@]1(O)C(=O)OCc2c1cc1n(c2=O)Cc2cc3ccccc3nc2-1
active: Potency [1] 1090 nM | Potency [2] 3790 nM | Potency [10] 13.2 nM | Potency [6] 7.4 nM | Potency [7] 5.3 nM | Potency [11] 10.5 nM | Potency [8] 20.9 nM
inactive: Potency [3]

CC(N)[C@H](O)c1ccc(O)c(O)c1 (stereo partly specified)
inactive: activation [1] -12.2% | Potency [2] | Potency [3] | Potency [4]

CC(=O)[C@H]1CCC2C3CC[C@H]4C[C@H](O)CC[C@]4(C)C3CC[C@@]21C (stereo partly specified)
inactive: activation [1] -16.4% | Potency [2] | Potency [3] | Potency [4]

CCCCc1ccc(C(=O)O)nc1
inactive: activation [1] 16.6% | Potency [2] | Potency [3] | Potency [4]

CCCn1c(=O)c2[nH]c(C3CCCC3)nc2n(CCCOC(=O)c2ccc(S(=O)(=O)F)cc2)c1=O
inactive: activation [1] 11.3% | Potency [2] | Potency [3] | Potency [4]

CC(C)NC(C)Cc1ccc(I)cc1 (stereo unspecified)
inactive: activation [1] -3.39% | Potency [2] | Potency [3] | Potency [4]

CCCN(CCC)C1CCc2ccc(O)cc2C1 (stereo unspecified)
inactive: activation [1] -10.8% | Potency [2] | Potency [3] | Potency [4]

CC(=O)NBr
inactive: activation [1] -8.24% | Potency [2] | Potency [3] | Potency [4]

O=C1NCN(c2ccccc2)C12CCN(CC1COc3ccccc3O1)CC2 (stereo unspecified)
inactive: activation [1] -13.1% | Potency [2] | Potency [3] | Potency [4]

C[C@@H](N)Cc1cnc[nH]1
inactive: activation [1] 5.3% | Potency [2] | Potency [3] | Potency [4]

CS(=N)(=O)CC[C@H](N)C(=O)O (stereo partly specified)
inactive: activation [1] -13.1% | Potency [2] | Potency [3] | Potency [4]

C#CCOC(=O)C1=CCCN(C)C1
inactive: activation [1] -28.1% | Potency [2] | Potency [3] | Potency [4]

CNCC(O)c1ccc(O)cc1 (stereo unspecified)
inactive: activation [1] -9.6% and -1.8% and -6.7% | Potency [2] | Potency [3] | Potency [4] | viability [5] 116% | Potency [6] | Potency [8] | Potency [9]

CC(C)c1cccc(C(C)C)c1O
inactive: activation [1] 0.683% and -5.08% and -18.8% | Potency [2] | Potency [3] | Potency [4] | Potency [10] | Potency [11] | Potency [9]
